Experimental data from PubChem BioAssay AID1117319 (Southern Research Institute, 2015).
Where “and” joins values, the source holds several entries; their conditions need not be identical. Identical values can stand only once. Among all 260,000 compounds or so, about 1,500 (0.58%) were called active. Inconclusive results (about 5%) are left out.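 Rule for the calls: active = inhibition above a set limit at one or more doses, reproduced on every date tested; inconclusive = results disagree between test dates, or hit never tested in dose response; inactive = the rest.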 Not all results are given here. Results with a measured potency or affinity are listed apart.

Each compound was assayed against Virion infectivity factor (Human immunodeficiency virus type 1 group M subtype B (isolate BH10)) + Virion infectivity factor (Human immunodeficiency virus type 1 group M subtype B (isolate BRU/LAI)) + Virion infectivity factor (Human immunodeficiency virus type 1 group M subtype B (isolate PCV12)) + Virion infectivity factor (Human immunodeficiency virus type 1 group M subtype B (isolate HXB2)) + DNA dC->dU-editing enzyme APOBEC-3G (Homo sapiens) (UniProt P69720+P69721+P69722+P69723+Q9HC16) (assay: inhibitors of Vif binding to APOBEC3G peptide, primary screen, biochemical, TR-FRET, GST-Vif 1-94, biotin-A3G peptide, dose response retest (AID 1117319;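 note: Vif residues 1-94 fused to GST binding biotinylated APOBEC3G peptide 110-148; 0% = full assay without inhibitor and 100% = GST in place of GST-Vif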)). Details: stronger effect = higher value.

inhibition, inactive:
COc1cccc(CN2CC(C(=O)N(C)CCCC3CCCC3)CCC2=O)c1 (configuration not stated) -1.28%
CCC(C)(C)n1nnnc1C(c1cc2cc(OC)ccc2[nH]c1=O)N1CCc2ccccc21 (configuration not stated) 3.72% and -1.49%
Cc1ccc2[nH]c(=O)c(C(c3nnnn3C3CCCC3)N3CCCc4ccccc43)cc2c1 (configuration not stated) 16.5%
O=c1cc(CSc2nnc(Nc3ccccc3F)s2)nc2sccn12 -10.7%
COc1ccccc1C(CNC(=O)c1ccc(OCc2c(C)noc2C)cc1)N1CCCC1 (configuration not stated) 7.05%
COc1cc(C(=O)NCC(c2ccco2)N2CCCC2)ccc1OCc1ccccc1 (configuration not stated) 3.67%
Cc1ccc(NC(=O)COC(=O)CN2CCSC2=O)cc1Cl 7.83%
Cc1ccc(/C=C2/CNC/C(=C/c3ccc(C)cc3)C2=O)cc1 4.14%
Cc1ccc(/C=N/N=C/c2ccc(C)cc2)cc1 1.03%
Cc1nc2ccccc2n1CCN1CCOCC1 -1%
COC(=O)c1nn(-c2ccc(Oc3ccccc3)cc2)c(=O)cc1O 2.63%
Nc1ccc(S(=O)(=O)N2CCOCCOCCOCCOCCOCC2)cc1 1.81%
C=C(C)C(=O)OCC(=O)NCc1ccccc1 -3.45%
Oc1ccccc1/C=N/NC1=NCCCCC1 -2.42%
Oc1ccc(/C=N/NC2=NCCCCC2)cc1 27.5%
O=C(O)c1cccc(S(=O)(=O)Nc2cccc(S(=O)(=O)N3CCCCCC3)c2)c1 4%
Cc1cccc(N(Cc2ccccc2F)S(C)(=O)=O)c1 22.4%
CC(C)C1=Nc2cccc3cccc(c23)N1 -3.35%
c1coc(C2=Nc3cccc4cccc(c34)N2)c1 8.06%
Fc1ccc(C2=Nc3cccc4cccc(c34)N2)cc1 -0.82%
COc1ccc(C2=Nc3cccc4cccc(c34)N2)cc1 -2.87%
CC(=C\c1ccccc1)/C=C1/SC(=S)N(CCC(=O)O)C1=O -2.12%
CC(=O)c1ccc(NC(=O)CCCN2C(=O)/C(=C/C(C)=C/c3ccccc3)SC2=S)cc1 4.61%
CC(=C\c1ccccc1)/C=C1/SC(=O)N(CCCC(=O)Nc2ccc(C(=O)O)cc2)C1=O 0.71%
CC(=C\c1ccccc1)/C=C1/SC(=S)N(CCCC(=O)O)C1=O 2.05%
CC1=C(C(=O)N(C)C)C(c2cccs2)NC(=O)N1 (configuration not stated) 4.4%
O=C(CS(=O)(=O)c1ccc(F)cc1)N1CCN(c2ccccc2)CC1 -1.09%
c1ccc(Nc2ccccc2)cc1 -0.33%
Cc1ccc(Nc2ccccc2)cc1 6.07%
Cc1cc(NC(=O)CSc2nnc(C)n2-c2ccccc2)no1 1.46%
COC(=O)[C@@H](NC(=O)O[C@H]1C(=O)c2ccc(OC)cc2O[C@@H]1c1ccc2c(c1)OCO2)C(C)C 12.9%
COc1ccc2c(c1)O[C@H](c1ccc3c(c1)OCO3)[C@@H](OC(=O)N[C@H]1CCCc3ccccc31)C2=O 4.66%
CC(OC(=O)CCc1nc2ccccc2[nH]c1=O)C(=O)c1ccccc1 (configuration not stated) 6.75%
CC1Cc2ccccc2N1Cc1nc2cc(Cl)ccc2c(=O)[nH]1 (configuration not stated) 7.91%
COC(=O)c1ccc2c(=O)[nH]c(CN3c4ccccc4CC3C)nc2c1 (configuration not stated) 8.14%
O=C(Cn1cnc2ccccc21)NCCCN1CCOCC1 -5.55%
O=C(NNS(=O)(=O)c1ccccc1[N+](=O)[O-])c1ccc(F)cc1 -0.91%
O=C1NC(=O)/C(=C/c2ccc(N3CCOCC3)o2)N1 12.2%
O=C1NC(=O)/C(=C\c2ccc(Sc3ccc(Cl)cc3)o2)N1 21.1%
Cc1nnc(SCC(=O)NNC(=O)c2ccco2)n1-c1ccccc1 6.15%
Cc1cccc(N2CC(C(=O)Nc3ccccc3N3CCOCC3)CC2=O)c1C (configuration not stated) -2.77%
CCCCn1c(SCC(=O)Nc2cc(C)on2)nnc1-c1cccnc1 -3.02%
CCn1c(SCC(=O)Nc2cc(C)on2)nnc1-c1ccccc1 -1.57%
CCc1nc(SCC(=O)c2ccccc2)c2c(=O)n(C)c(=O)n(C)c2n1 -11.9%
CC1(c2ccc([N+](=O)[O-])cc2)NC(=O)N(CC(=O)Nc2cccnc2Cl)C1=O (configuration not stated) -4.51%
COc1cc(N=C2C(=O)N3c4c(cccc42)C(C)=CC3(C)C)cc(OC)c1 -3.94%
CC1=CC(C)(C)N2C(=O)C3(C(C#N)=C(N)Oc4cc(O)ccc43)c3cccc1c32 (configuration not stated) 4.05%
CN(C)c1oc(-c2ccco2)nc1S(=O)(=O)c1ccc(Br)cc1 10.3%
Cc1cc(NC(=O)c2coc(=O)c(Br)c2)ccc1C(C)C 10.6%
O=C(NCCc1ccc(F)cc1)c1coc(=O)c(Br)c1 -6.83%
O=C(Nc1ccc(Br)cn1)c1ccc2ccccc2c1 -12.4%
CC(C)CNC(=O)c1coc(=O)c(Br)c1 12.1%
COc1ccccc1NC(=O)c1coc(=O)c(Br)c1 13.2%
O=C(Nc1ccc(Br)cn1)c1cccc(C(=O)Nc2ccc(Br)cn2)c1 -16%
CCCN(CC(=O)Nc1ccccc1OC)C(=O)c1ccc2[nH]c3c(c2c1)CC(C)CC3 (configuration not stated) 2.48%
C[C@@H]1NC(=O)[C@H](CC(N)=O)NC(=O)c2cc([N+](=O)[O-])cc(I)c2OCC[C@@H](C(=O)NC(CC(=O)O)C(N)=O)NC1=O (some centres not stated) 10.6%
Cc1csc(SC(C)C(=O)Nc2ccccc2C)n1 (configuration not stated) -12.6%
Cc1ccc(C2=NC(C)(C)N=C2SCC(=O)Nc2ccc(Cl)cc2)cc1 2.26%
O=C(NC(=S)Nc1cc(-c2nc3ccccc3[nH]2)ccc1Cl)c1ccc2c(c1)OCO2 6.14%
C[C@H]1CN([C@@H](C)CO)C(=O)CCCn2nncc2CO[C@@H]1CN(C)Cc1ccc(Cl)c(Cl)c1 -0.91%
CCN(CC)c1ccc(/C=N/NS(=O)(=O)c2ccc(CNC(C)=O)cc2)cc1 -3.65%
COc1cccc(OCc2cc(/C=N/NC(=O)c3ccn[nH]3)ccc2OC)c1 0.65%
COC(=O)C1=C(N)N(c2ccc(F)cc2)C2=C(C(=O)CCC2)C1c1ccc2c(c1)OCO2 (configuration not stated) -32.1%
Cn1c(SCCOc2ccc(F)cc2)nnc1-c1ccncc1 -1.32%
Cn1c(SCCOc2ccc(Cl)cc2)nnc1-c1ccncc1 3.6%
CCOc1ccc(C(=O)NCC2CCCO2)cc1OCC (configuration not stated) 1.97%
CCOc1ccccc1NC(=S)NCC1CCCO1 (configuration not stated) -2.09%
CC(=O)c1c(C)[nH]c(C(=O)NCc2ccc(F)cc2)c1C -3.52%
NC(=O)NC(=O)COC(=O)c1ccc(Cl)c(S(=O)(=O)N(Cc2ccccc2)c2ccc(Cl)cc2)c1 -3.29%
Cc1cccc(Nc2nc(-c3cccs3)cs2)n1 8.51%
CCNc1c(C(=O)O)ccc2c1C(=O)c1ccccc1C2=O 32.2%
O=C(O)c1ccc2c(c1Nc1ccccc1)C(=O)c1ccccc1C2=O -2.59%
COc1ccc(C(=O)NC2CC2)cc1OC1CCN(Cc2ccccc2F)CC1 -1.16%
Nc1nnnn1/N=C/c1cccc(O)c1 9.19%
O=C(CSc1nc(O)c(C2CCCCC2)c(=O)[nH]1)NCC1CCCO1 (configuration not stated) 14.4%
Cc1ccc(CNC(=O)C2CC(=O)N(c3ccc(OCC(=O)N4CCCC4)cc3)C2)cc1 (configuration not stated) -0.42%
O=C(c1ccc(Cl)cc1)c1cnc(-c2ccccc2)s1 -2.61%
Cc1ccc(C=C2C=C(c3ccccc3)OC2=O)cc1 6.6%
O=C1OC(c2ccc(F)cc2)=C/C1=C\c1ccc(O)cc1 -0.55%
C=CCN(C(=O)Nc1ccc(OC)cc1)c1nnc(-c2ccncc2)s1 -4.12%
Cc1cc(NC(=O)CCl)n(-c2nc3ccccc3s2)n1 -1.34%
CC(=O)Nc1cc(C)nn1-c1nc2ccccc2s1 -19.4%
O=C1CSC(c2ccc(Cl)cc2)N1c1cccnc1 (configuration not stated) 3.17%
CCOC(=O)C1CCCN(c2ncnc3c2cnn3-c2ccc(OC)cc2)C1 (configuration not stated) -2.45%
CCOC(=O)C1CCN(c2ncnc3c2cnn3-c2ccc(Cl)cc2)CC1 -26.4%
O=C(CCSc1ccc(Cl)cc1)c1ccco1 2.25%
O=C(CSc1ccc(Cl)cc1)NNC(=O)c1ccco1 2.28%
COc1ccc(NS(=O)(=O)c2cccc(Cl)c2)cc1S(=O)(=O)N1CCCCC1 2.26%
COc1ccc(NS(=O)(=O)c2cc(Cl)ccc2Cl)cc1S(=O)(=O)N1CCCCC1 10.3%
Nc1nc(Cn2nnc(-c3ccccc3F)n2)nc(N2CCOCC2)n1 -5.97%
COc1ccc(N=CC2=C(O)CCCC2=O)cc1 72.2%
CC1(C)CC(=O)C(C=Nc2ccc(O)cc2)=C(O)C1 21.5%
COC(=O)c1cccc(COC(=O)c2ccc(N(C)C)cc2)c1 -1.93%
CC1CCCCN1C(=O)CSc1nc2ccccc2[nH]1 (configuration not stated) -5.81%
COc1ccc(O)c(/C=N/NC(=S)Nc2cccc(S(=O)(=O)N(C)C)c2)c1 12.6%
CCn1c(C)nc2cc(C(=O)N/N=C/c3ccccc3C)ccc21 -5.98%
CCN(CC)S(=O)(=O)c1cccc(C(=O)N/N=C/c2cc(OC)c(O)c(OC)c2)c1 1.27%
Cc1cccc(N/N=C/c2ccccc2O)c1 0.12%
CN(C)S(=O)(=O)c1cccc(NC(=S)N/N=C/c2cc(Br)ccc2O)c1 9.46%
CCn1c(C)nc2cc(C(=O)N/N=C/c3ccccc3)ccc21 4.16%
CCOc1ccccc1/C=N/NC(=O)c1cccc(S(=O)(=O)N(CC)CC)c1 -6.17%
Cc1cccc(N/N=C/c2ccncc2)c1 4.59%
